# Compounds with a hit are over-represented: about 3.5% of the library has one in this group of screens.
# GPR151 activ: activators of human GPR151, primary screen, cell-based, PathHunter beta-arrestin, luminescence; G-protein coupled receptor 151 (Homo sapiens), Q8TDV0; PathHunter beta-arrestin GPR151 cells; activation, % at 11.2 µM; 650,000 tested, 1% active; in the data active means activation above about 4.9%;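 further: 0% = median of compound wells and 100% = cells with positive control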
# FBW7 activator: FBW7 E3 ligase activators, primary screen, biochemical, AlphaScreen, human. F-box/WD repeat-containing protein 7 (Homo sapiens), Q969H0. AlphaScreen FBW7–phospho-cyclin E peptide binding, activator screen. normalized activity (activation), % at 26.1 µM. 650,000 tested, 0.13% active; in the data active means normalized activity above about 1.9%;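 further: purified mutant Fbw7 with reduced substrate affinity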
# Target sequence (Q969H0 whole entry, looked up): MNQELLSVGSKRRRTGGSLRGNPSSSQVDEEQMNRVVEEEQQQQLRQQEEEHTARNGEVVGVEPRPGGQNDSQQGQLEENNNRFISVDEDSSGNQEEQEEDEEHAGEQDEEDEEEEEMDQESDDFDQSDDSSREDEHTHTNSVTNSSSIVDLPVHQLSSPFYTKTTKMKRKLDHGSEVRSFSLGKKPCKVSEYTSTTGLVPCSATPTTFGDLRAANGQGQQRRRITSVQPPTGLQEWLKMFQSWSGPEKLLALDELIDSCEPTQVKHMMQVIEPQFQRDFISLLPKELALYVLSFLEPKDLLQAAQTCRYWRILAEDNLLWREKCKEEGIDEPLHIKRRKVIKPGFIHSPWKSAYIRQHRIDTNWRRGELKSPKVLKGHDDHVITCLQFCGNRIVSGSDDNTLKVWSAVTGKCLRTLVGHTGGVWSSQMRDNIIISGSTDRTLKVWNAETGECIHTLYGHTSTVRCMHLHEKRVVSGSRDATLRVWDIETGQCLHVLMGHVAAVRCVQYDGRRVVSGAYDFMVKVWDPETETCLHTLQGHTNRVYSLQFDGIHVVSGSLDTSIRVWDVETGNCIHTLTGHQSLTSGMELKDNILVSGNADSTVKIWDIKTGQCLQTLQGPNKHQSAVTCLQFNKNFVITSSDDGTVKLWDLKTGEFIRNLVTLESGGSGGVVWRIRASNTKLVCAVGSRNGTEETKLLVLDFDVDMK
# MITF inh: MITF inhibitors, primary screen, biochemical, AlphaScreen, human | Microphthalmia-associated transcription factor (Homo sapiens), O75030 | AlphaScreen MITF homodimerization, bead proximity signal | inhibition, % at 2.6 µM | 650,000 tested, 0.91% active | AID 1259374, 2018; in the data active means inhibition above about 50%;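 further: 0% = vehicle wells with protein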
# TEAD-YAP inh: TEAD-YAP interaction inhibition, primary screen, TEAD-YAP interaction inhibitor project, luminescence, HEK-TIYL cells | AID 1259422, 2018 | inhibition, % at 9.12 µM | TEAD-Gal4/YAP UAS-luciferase luminescence | 640,000 tested, 1.4% active; in the data active means inhibition above about 32%;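 further: 0% = median of test compound wells and 100% = reference inhibitor wells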
# The depositor's hits bear a star; / = no result given.
SMILES,GPR151 activ,FBW7 activator,MITF inh,TEAD-YAP inh
COc1ccc(CNc2nc(-c3cccnc3)nn2C(=O)c2cccc(C)c2)cc1,-0.9,0.1,10.3,9.9
N#Cc1c(NC(=O)Cc2ccccc2)sc2c1CCC2,2.3,0.0,4.5,-20.3
COC(CNC(=O)c1cnn2c(C)c(Cc3ccccc3F)c(C)nc12)OC,0.7,0.0,11.7,14.8
Cc1ccc(F)cc1Nc1ncnc(N)c1[N+](=O)[O-],-1.3,2.1*,17.3,-0.7
CC(C)(C)c1ccc(COC(=O)c2ccc[nH]c2=O)cc1,-1.4,0.3,6.2,3.9
COc1cc(/C=N/O)ccc1OCc1cccc(C(=O)O)c1,-9.1,0.0,0.3,93.8*
Cc1cc(Nc2cc3ccccc3cc2O)n2ncnc2n1,-1.0,-0.3,-2.6,64.9*
CCOc1ccc2oc(=O)cc(CN(Cc3ccco3)CC3CCCO3)c2c1 (stereo not drawn),0.0,-0.1,6.9,-8.6
COc1cc(C2C=C(c3ccc4c(c3)OCO4)Nc3ncnn32)cc(OC)c1OC (stereo not drawn),1.1,-0.1,1.4,64.2*
COc1ccc(C(/C=C2\N(C)c3ccccc3C2(C)C)C[N+](=O)[O-])cc1 (stereo not drawn),0.9,0.1,10.8,15.8
CC(=O)Nc1ccc(Nc2nc(Nc3ccc4ncccc4c3)nc3c2ncn3C(C)C)cc1,-1.1,-0.1,2.9,35.6*
Cc1ccc2oc(-c3cc(N)ccc3O)nc2c1,-7.8,-0.1,7.2,-34.8
CCOC(=O)C1=C(C)NC(=S)NC1c1cccc([N+](=O)[O-])c1 (stereo not drawn),-0.9,0.1,0.7,8.1
COc1ccc(S(=O)(=O)Nc2cc3c(cc2C(C)=O)OCO3)cc1,0.9,0.3,11.5,38.2*
COc1ccc(/C=C2\C(=O)Nc3ccc(Br)cc32)c(OC)c1OC,0.2,-0.1,8.6,52.8*
Cc1ccc(N/C(N)=N/c2nc(CSc3nnc(C)s3)cc(=O)[nH]2)c(C)c1,-0.1,0.0,16.8,44.4*
O=C(CCc1nnc(-c2ccsc2)o1)N1CCCN(c2ccccc2)CC1,-0.3,-0.1,0.5,-7.0
COc1ccc(CC(=O)N2CCC3(CC2)OCc2cccc(OC)c2O3)cc1OC,1.2,-0.2,8.0,65.0*
CCOC(=O)c1ccccc1NS(=O)(=O)c1ccc(OCC)cc1,-2.3,0.0,-14.8,47.7*
C/C(=N\n1c(C)nc2sc3c(c2c1=O)CCCC3)c1ccc([N+](=O)[O-])cc1,-1.4,0.1,1.3,5.6
O=C(c1ccc2cncc(-c3ccccc3)c2n1)N1CCCCC1,-1.0,-1.0,-15.6,49.5*
Cc1nc2ccccn2c1-c1csc(Nc2ccc(Br)cc2Br)n1,-0.3,0.4,1.6,55.3*
NC(=O)c1ccccc1NC(=O)COc1ccccc1,-2.3,-0.1,3.1,-50.8
CN(C)c1ccc(/C=N/NC(=O)c2[nH]ncc2Br)cc1,-8.2,0.0,-2.5,31.9*
O=C(Nc1nc2ccccc2[nH]1)c1ccc(F)cc1,-7.7,0.0,7.0,43.3*
SMILES,GPR151 activ,FBW7 activator,MITF inh,TEAD-YAP inh
O=C(c1cccc(Cl)c1)N1CCN(Cc2c[nH]c3ccccc23)CC1,-0.6,0.4,41.9,10.0
Cc1ccc(S(=O)(=O)Oc2ccccc2/C=N/N=C(N)N)cc1,-0.6,-0.2,2.2,10.3
CC(C)Oc1ccccc1/C=C(\C#N)C(=O)NCCc1ccccc1,4.5,0.1,-3.3,50.0*
COC(=O)c1ccc(CSc2nc3ccncc3[nH]2)cc1,-2.6,0.3,4.2,91.5*
C/C(=N\NC(=O)C(O)c1ccccc1)c1cccc(Br)c1 (stereo not drawn),0.3,0.3,-14.2,3.4
Cc1ccc2c(c1)C(C)CC(C)(C)N2C(=O)CN1CCN(C)CC1 (stereo not drawn),2.3,-0.4,-3.7,-2.5
CCOc1ccc(NC(=O)c2ccc(O)cc2)cc1,-3.0,0.6,1.1,64.5*
Cc1ccc(NC(=O)C2C3CCCCC32)cc1C (stereo not drawn),0.6,0.0,-6.6,-53.0
O=C(c1ccc(OCc2ccc3ccccc3n2)cc1)N1CCN(c2ncccn2)CC1,-1.2,0.3,2.0,-5.6
COc1cc(Nc2nc(-c3ccc(N4CCOCC4)nc3)nc3nc[nH]c23)cc(OC)c1OC,-1.4,0.8,21.3,52.4*
O=C(NC1CCCCCCC1)C1CCN(c2c(N3CCCC3)c(=O)c2=O)CC1,-0.4,0.0,-3.7,-1.0
Cc1nnc(N(C(=O)c2cnccn2)c2ccccc2)s1,-2.1,-0.2,-2.2,61.7*
Cc1cccc(C(=O)/C(C#N)=N/Nc2c(C)n(C)n(-c3ccccc3)c2=O)c1,0.3,-2.1,38.2,42.0*
Cc1c(Cl)cccc1NC(=O)c1cc2nc(-c3ccccc3)cc(-c3ccccc3)n2n1,-0.1,0.3,-1.2,9.7
O=[N+]([O-])c1cc2c(cc1CN1CCN(CCO)CC1)OCO2,-0.7,-0.1,17.7,-0.8
CCOC(=O)/C(N=Nc1ccc([N+](=O)[O-])cc1)=C(\O)CCl,0.8,-0.1,-9.8,-10.7
Fc1ccc(C(c2nnnn2Cc2ccco2)N2CCN(C3CCCCC3)CC2)cc1 (stereo not drawn),0.6,-0.1,-3.0,-5.7
Cc1cc(=O)[nH]c(-n2nc(C)cc2NC(=O)C(c2ccccc2)c2ccccc2)n1,0.5,0.0,23.5,18.3
CCOc1ccc(/C=C/c2c([N+](=O)[O-])c(=O)n(C)c(=O)n2C)cc1,1.5,-0.2,-4.2,12.7
COc1ccc(NC(=O)COc2ccccc2C)cc1OC,1.3,0.7,-9.8,-14.4
CC(C)[C@@H](CO)Nc1ccc2ncc(-c3cccc4ccccc34)n2n1,0.9,0.0,16.9,0.0
COc1ccc(-c2cc(C(=O)N/N=C/c3c(C)[nH]c4ccccc34)[nH]n2)cc1OC,0.8,0.3,9.2,44.9*
Cc1cc(/C=c2\sc3nc4ccccc4n3c2=O)c(C)n1-c1ccc(F)cc1,-1.3,0.0,-11.7,31.9*
CC1CCc2cc(F)ccc2N1C(=O)/C=C/c1cccc([N+](=O)[O-])c1 (stereo not drawn),3.6,-0.2,-0.9,-10.5
O=C(Nc1ccc(-c2ccccc2)cc1)c1ccccn1,-4.8,-0.1,-8.8,63.6*
SMILES,GPR151 activ,FBW7 activator,MITF inh,TEAD-YAP inh
COc1cc(C2C=C(c3cccc(Br)c3)Nc3ncnn32)cc(OC)c1OC (stereo not drawn),1.2,0.2,-5.9,2.1
CN1CCc2cc(C(CNC(=O)C3(c4cccs4)CCCC3)N3CCOCC3)ccc21 (stereo not drawn),-0.3,-0.1,0.9,8.0
CC(C)=CCN1CCc2nnc(CNC(=O)c3ccccn3)n2CC1,0.0,0.0,2.6,0.2
COCCNC(=O)/C(C#N)=C/c1c(Oc2ccccc2OC)nc2c(C)cccn2c1=O,1.1,-0.1,5.3,33.8*
Cc1ccc(C(=O)n2c(=O)oc3cc(S(=O)(=O)N4CCCCC4)ccc32)cc1,1.8,-0.1,-5.2,-0.6
COC(=O)CN(c1cc(OC)ccc1OC)S(=O)(=O)c1ccc(C)cc1,2.0,-0.1,2.9,43.9*
COc1ccccc1-c1cc(C(=O)N/N=C/c2cccc(OC)c2O)[nH]n1,0.5,-0.1,33.0,39.8*
COc1ccc(CCNC(=O)c2nnn(-c3ccc4c(c3)OCCO4)c2N)cc1OC,0.7,0.0,4.8,64.8*
